Data taken from ChEMBL document CHEMBL1961873, “Compounds: GSK PKIS; Assays: Nanosyn kinase panel” (2012).

Assays:
[1] = molecular target: RAC-alpha serine/threonine-protein kinase (Homo sapiens) (UniProt P31749); conditions: at 0.1 µM
[2] = molecular target: RAC-alpha serine/threonine-protein kinase (Homo sapiens) (UniProt P31749); conditions: at 1 µM
[3] = molecular target: RAC-beta serine/threonine-protein kinase (Homo sapiens) (UniProt P31751); conditions: at 0.1 µM
[4] = molecular target: RAC-beta serine/threonine-protein kinase (Homo sapiens) (UniProt P31751); conditions: at 1 µM
[5] = molecular target: RAC-gamma serine/threonine-protein kinase (Homo sapiens) (UniProt Q9Y243); conditions: at 0.1 µM
Sequence of RAC-gamma serine/threonine-protein kinase (Homo sapiens) (Q9Y243 whole entry): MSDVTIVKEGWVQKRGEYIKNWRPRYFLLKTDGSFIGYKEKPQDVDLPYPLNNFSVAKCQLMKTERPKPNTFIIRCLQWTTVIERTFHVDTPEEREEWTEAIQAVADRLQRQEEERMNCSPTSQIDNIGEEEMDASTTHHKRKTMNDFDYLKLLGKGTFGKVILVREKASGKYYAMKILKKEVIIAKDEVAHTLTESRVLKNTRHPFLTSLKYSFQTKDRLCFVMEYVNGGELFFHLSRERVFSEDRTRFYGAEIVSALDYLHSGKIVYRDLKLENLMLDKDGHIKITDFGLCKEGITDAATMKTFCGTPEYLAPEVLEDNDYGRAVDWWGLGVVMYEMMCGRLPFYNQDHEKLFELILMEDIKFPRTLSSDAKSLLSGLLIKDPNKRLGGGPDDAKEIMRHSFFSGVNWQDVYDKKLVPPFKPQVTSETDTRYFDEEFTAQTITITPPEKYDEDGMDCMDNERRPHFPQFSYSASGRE

[6] = molecular target: RAC-gamma serine/threonine-protein kinase (Homo sapiens) (UniProt Q9Y243); conditions: at 1 µM
[7] = molecular target: G protein-coupled receptor kinase 6 (Homo sapiens) (UniProt P43250); conditions: at 0.1 µM
[8] = molecular target: G protein-coupled receptor kinase 6 (Homo sapiens) (UniProt P43250); conditions: at 1 µM
[9] = molecular target: T1, Rhodopsin kinase GRK7 (Homo sapiens) (UniProt Q8WTQ7); conditions: at 0.1 µM
T1 sequence (whole entry): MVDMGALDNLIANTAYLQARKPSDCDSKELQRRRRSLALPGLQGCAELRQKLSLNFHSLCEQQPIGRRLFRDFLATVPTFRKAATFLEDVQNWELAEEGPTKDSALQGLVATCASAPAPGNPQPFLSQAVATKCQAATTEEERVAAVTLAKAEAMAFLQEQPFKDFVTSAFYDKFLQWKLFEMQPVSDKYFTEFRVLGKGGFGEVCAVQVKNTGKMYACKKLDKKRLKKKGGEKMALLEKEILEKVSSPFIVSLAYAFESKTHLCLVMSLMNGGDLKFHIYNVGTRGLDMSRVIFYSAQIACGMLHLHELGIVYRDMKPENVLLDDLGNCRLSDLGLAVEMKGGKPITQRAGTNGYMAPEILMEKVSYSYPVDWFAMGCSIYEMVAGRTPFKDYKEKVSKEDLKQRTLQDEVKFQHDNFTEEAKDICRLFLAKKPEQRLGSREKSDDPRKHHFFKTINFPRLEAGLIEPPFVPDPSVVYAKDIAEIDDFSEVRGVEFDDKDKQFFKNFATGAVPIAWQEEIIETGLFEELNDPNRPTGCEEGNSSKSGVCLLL

[10] = molecular target: T1, Rhodopsin kinase GRK7 (Homo sapiens); conditions: at 1 µM
[11] = molecular target: Serine/threonine-protein kinase MRCK alpha (Homo sapiens) (UniProt Q5VT25); conditions: at 0.1 µM
Sequence of Serine/threonine-protein kinase MRCK alpha (Homo sapiens) (Q5VT25 whole entry): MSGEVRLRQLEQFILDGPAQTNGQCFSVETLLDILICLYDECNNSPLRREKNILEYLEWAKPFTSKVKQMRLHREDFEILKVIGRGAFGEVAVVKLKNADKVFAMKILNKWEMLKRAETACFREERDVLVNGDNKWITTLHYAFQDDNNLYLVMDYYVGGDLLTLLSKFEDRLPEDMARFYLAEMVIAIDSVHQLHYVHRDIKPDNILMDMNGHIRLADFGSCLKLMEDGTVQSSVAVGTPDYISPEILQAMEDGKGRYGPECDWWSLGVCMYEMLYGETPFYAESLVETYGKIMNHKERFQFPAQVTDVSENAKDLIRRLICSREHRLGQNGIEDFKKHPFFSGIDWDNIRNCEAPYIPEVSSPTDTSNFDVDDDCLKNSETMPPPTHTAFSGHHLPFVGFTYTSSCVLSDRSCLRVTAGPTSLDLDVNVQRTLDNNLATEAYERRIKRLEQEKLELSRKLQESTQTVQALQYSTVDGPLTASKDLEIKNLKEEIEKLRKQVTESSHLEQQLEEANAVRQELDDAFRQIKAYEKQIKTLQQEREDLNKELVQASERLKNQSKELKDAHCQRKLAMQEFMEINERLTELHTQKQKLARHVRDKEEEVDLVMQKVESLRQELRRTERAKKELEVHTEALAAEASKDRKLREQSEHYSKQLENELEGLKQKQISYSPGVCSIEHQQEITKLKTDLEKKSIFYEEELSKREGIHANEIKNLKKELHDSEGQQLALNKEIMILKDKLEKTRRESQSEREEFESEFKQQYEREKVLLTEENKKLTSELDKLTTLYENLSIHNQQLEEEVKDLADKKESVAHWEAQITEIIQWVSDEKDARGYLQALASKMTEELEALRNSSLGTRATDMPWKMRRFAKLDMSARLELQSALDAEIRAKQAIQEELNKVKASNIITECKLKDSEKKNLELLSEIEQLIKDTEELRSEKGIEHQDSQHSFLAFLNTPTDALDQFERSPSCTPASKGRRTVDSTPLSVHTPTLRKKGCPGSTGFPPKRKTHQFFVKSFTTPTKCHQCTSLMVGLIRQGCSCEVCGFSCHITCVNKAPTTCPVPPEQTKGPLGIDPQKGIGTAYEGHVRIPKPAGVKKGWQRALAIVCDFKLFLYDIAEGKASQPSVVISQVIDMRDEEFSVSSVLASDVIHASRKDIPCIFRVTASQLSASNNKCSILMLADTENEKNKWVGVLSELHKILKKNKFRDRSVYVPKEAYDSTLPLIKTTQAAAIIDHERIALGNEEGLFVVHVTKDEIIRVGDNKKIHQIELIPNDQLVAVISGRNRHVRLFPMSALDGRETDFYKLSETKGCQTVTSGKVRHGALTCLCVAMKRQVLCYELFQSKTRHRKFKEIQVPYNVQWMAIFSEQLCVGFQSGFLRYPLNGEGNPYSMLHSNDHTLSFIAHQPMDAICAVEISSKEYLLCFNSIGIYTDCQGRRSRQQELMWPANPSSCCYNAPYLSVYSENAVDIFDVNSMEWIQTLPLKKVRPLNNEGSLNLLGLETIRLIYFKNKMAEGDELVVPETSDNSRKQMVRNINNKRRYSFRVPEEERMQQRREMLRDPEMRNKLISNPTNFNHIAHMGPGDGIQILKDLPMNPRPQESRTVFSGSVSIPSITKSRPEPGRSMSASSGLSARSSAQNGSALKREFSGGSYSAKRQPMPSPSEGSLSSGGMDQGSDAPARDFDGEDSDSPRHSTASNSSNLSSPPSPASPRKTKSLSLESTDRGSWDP

[12] = molecular target: Serine/threonine-protein kinase MRCK alpha (Homo sapiens) (UniProt Q5VT25); conditions: at 1 µM
[13] = molecular target: Serine/threonine-protein kinase MRCK beta (Homo sapiens) (UniProt Q9Y5S2); conditions: at 0.1 µM
[14] = molecular target: Serine/threonine-protein kinase MRCK beta (Homo sapiens) (UniProt Q9Y5S2); conditions: at 1 µM
[15] = molecular target: Ribosomal protein S6 kinase alpha-5 (Homo sapiens) (UniProt O75582); conditions: at 0.1 µM
Sequence of Ribosomal protein S6 kinase alpha-5 (Homo sapiens) (O75582 whole entry, looked up): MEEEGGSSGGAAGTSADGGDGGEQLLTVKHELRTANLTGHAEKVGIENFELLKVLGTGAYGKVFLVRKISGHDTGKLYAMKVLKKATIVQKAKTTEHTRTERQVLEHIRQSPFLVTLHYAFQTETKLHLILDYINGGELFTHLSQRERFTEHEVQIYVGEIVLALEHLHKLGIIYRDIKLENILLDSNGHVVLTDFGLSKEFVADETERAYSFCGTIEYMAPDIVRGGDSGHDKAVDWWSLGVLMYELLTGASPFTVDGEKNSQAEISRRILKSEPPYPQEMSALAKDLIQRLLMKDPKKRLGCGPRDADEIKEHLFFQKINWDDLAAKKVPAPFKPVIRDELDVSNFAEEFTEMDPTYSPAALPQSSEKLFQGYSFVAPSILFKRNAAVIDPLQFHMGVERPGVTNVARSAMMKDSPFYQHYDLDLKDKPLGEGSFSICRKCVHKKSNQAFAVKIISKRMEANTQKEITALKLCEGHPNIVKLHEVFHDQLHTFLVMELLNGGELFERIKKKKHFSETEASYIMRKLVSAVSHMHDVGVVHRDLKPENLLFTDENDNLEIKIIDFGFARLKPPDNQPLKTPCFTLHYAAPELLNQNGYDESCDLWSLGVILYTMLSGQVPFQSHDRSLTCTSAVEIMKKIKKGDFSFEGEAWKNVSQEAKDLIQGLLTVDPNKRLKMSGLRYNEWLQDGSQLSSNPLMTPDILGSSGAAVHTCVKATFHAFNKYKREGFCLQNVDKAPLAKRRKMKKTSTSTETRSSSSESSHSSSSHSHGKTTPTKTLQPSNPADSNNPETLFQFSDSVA

[16] = molecular target: Ribosomal protein S6 kinase alpha-5 (Homo sapiens) (UniProt O75582); conditions: at 1 µM
[17] = molecular target: Ribosomal protein S6 kinase alpha-4 (Homo sapiens) (UniProt O75676); conditions: at 0.1 µM
Sequence of Ribosomal protein S6 kinase alpha-4 (Homo sapiens) (O75676 whole entry, looked up): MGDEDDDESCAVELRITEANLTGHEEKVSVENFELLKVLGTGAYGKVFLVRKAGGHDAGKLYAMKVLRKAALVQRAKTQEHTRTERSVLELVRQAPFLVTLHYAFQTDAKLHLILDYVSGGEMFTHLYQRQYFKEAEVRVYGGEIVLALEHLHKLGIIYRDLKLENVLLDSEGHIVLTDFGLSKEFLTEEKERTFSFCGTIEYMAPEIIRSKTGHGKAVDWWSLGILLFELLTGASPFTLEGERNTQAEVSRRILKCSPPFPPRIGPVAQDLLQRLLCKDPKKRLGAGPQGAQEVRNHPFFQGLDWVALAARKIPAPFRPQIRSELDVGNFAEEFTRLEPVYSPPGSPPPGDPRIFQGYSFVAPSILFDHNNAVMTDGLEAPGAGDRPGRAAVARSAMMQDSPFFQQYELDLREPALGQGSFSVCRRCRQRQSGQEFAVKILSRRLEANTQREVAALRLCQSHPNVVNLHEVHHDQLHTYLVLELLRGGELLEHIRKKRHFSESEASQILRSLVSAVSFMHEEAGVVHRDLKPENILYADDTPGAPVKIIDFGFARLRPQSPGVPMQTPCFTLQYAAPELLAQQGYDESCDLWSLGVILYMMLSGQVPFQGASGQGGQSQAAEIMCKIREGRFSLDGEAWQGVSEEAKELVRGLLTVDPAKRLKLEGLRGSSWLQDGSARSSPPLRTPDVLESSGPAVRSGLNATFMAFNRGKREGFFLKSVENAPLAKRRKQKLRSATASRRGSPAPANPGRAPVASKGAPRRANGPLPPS

[18] = molecular target: Ribosomal protein S6 kinase alpha-4 (Homo sapiens) (UniProt O75676); conditions: at 1 µM
[19] = molecular target: Ribosomal protein S6 kinase beta-1 (Homo sapiens) (UniProt P23443); conditions: at 0.1 µM
Sequence of Ribosomal protein S6 kinase beta-1 (Homo sapiens) (P23443 whole entry, looked up): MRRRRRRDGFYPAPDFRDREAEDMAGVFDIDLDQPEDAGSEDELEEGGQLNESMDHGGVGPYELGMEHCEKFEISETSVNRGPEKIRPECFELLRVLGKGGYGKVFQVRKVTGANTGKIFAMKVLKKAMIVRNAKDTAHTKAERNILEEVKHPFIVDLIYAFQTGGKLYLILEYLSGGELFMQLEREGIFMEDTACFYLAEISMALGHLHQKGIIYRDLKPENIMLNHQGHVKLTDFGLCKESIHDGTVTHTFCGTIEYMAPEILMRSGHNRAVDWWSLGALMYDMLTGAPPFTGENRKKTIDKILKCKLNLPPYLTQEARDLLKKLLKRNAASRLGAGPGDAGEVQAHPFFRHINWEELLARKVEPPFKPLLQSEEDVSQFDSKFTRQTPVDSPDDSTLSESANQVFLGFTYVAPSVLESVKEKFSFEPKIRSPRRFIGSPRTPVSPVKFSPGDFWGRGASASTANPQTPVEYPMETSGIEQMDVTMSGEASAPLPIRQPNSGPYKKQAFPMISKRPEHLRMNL

[20] = molecular target: Ribosomal protein S6 kinase beta-1 (Homo sapiens) (UniProt P23443); conditions: at 1 µM

Sequence of RAC-beta serine/threonine-protein kinase (Homo sapiens) (P31751 whole entry): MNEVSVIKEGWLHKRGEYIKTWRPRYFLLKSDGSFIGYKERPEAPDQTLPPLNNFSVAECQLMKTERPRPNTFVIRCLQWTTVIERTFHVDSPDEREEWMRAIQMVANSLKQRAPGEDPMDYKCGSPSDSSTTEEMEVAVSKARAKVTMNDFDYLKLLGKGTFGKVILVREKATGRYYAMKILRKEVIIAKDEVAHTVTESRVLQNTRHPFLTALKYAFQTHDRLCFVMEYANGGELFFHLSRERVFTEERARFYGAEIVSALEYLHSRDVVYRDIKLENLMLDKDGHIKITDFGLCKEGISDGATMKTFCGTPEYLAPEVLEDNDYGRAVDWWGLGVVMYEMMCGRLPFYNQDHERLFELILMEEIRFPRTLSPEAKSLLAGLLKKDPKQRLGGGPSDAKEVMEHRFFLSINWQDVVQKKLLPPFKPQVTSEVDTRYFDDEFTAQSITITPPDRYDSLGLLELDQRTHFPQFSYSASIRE

Row | Compound | inhibition [1] | inhibition [2] | inhibition [3] | inhibition [4] | inhibition [5] | inhibition [6] | inhibition [7] | inhibition [8] | inhibition [9] | inhibition [10] | inhibition [11] | inhibition [12] | inhibition [13] | inhibition [14] | inhibition [15] | inhibition [16] | inhibition [17] | inhibition [18] | inhibition [19] | inhibition [20]
1 | COc1cc(N2CCN(C(C)C)CC2)ccc1Nc1nc(Nc2ccc(F)cc2C(=O)NC[C@@H](O)CO)c2cc[nH]c2n1 | -3.58% | -2.63% | 0.2% | -1.3% | -2.3% | -1.37% | 9.59% | 13% | 5.2% | 13.3% | -0.84% | 3.26% | -0.21% | -1.04% | 2.19% | 2.99% | 3.14% | 4.18% | 1.29% | 2.5%
2 | c1ccc(-c2n[nH]cc2-c2ccnc(-c3ccc(OCCN4CCOCC4)cc3)c2)nc1 | -0.28% | 0.23% | -0.23% | -0.3% | -0.26% | 0.6% | -5.07% | -7.11% | 1.66% | -0.22% | 6.85% | -2.76% | 7.67% | 5.68% | 3.06% | 1.22% | 3.23% | 3.34% | 2.04% | 1.17%
3 | CS(=O)(=O)CCNCc1ccc(-c2ccc3ncnc(Nc4ccc(OCc5ccccc5)c(Br)c4)c3c2)o1 | -2.58% | -2.2% | -3.3% | -3.04% | -3.44% | -0.54% | -2.27% | 2.12% | 10.1% | 0.45% | -6.6% | -3.23% | -0.18% | -0.76% | 1.16% | -1.75% | 2.02% | 0.82% | 0.95% | 0.5%
4 | O=C1NC(=O)C(c2cccc(Cl)c2)=C1Nc1ccc(Cl)c(C(=O)O)c1 | 0.08% | 1.15% | 1.52% | 0.7% | 1.61% | 0.58% | 4.67% | 8.66% | 13.2% | 9.31% | 1.43% | 4.38% | 0.15% | -0.05% | 3.03% | 2.1% | 2.51% | 2.85% | 0.51% | 1.96%
5 | COc1ccc(-c2ccc3c(NC(=O)C4CC4)n[nH]c3n2)cc1 | -0.03% | 0.55% | 0.33% | 0.37% | 3.49% | 0.37% | 5.32% | 9.55% | 2.9% | 10.4% | 0.51% | 3.19% | -0.1% | 0.25% | 1.32% | 2.82% | 2.27% | 2.9% | 0.22% | 0.21%
6 | COc1ccc2ncn(-c3cc(O[C@H](C)c4ccccc4Cl)c(C(N)=O)s3)c2c1 | -3.63% | -2.95% | -2.65% | -2.8% | -2.12% | -1.2% | -0.3% | 0.35% | 8.25% | 2.33% | -0.38% | 1.13% | 0.7% | 3.24% | 2.21% | 1.33% | 3.9% | 2.99% | 0.38% | 2.8%
7 | COc1ccc2cc(-c3c(-c4ccncc4)nc(-c4ccc(S(C)(=O)=O)cc4C)n3C)ccc2c1 | 1.8% | 1.99% | 2.93% | 2.26% | 2.8% | 4.98% | 5.87% | 8.14% | 4.36% | 8.69% | 0.29% | 1.6% | 2.15% | 1.98% | 3.82% | 5.44% | 7.21% | 9.9% | 1.75% | 3.34%
8 | CNC(=O)c1cncc(/C=C/c2c(C)cccc2C)c1 | -2.43% | -2.92% | -3.43% | -4.29% | -2.01% | -2.42% | 4.6% | -0.29% | 1.47% | -7.66% | 1.09% | 4.17% | -0.27% | -0.99% | -1.22% | -0.95% | 1.35% | 1.5% | 2.04% | 0.86%
9 | NC(=O)c1cc(-c2ccc(F)cc2)cc(-c2ccncc2)c1N | 0.92% | 1.2% | 1.95% | 2.01% | 2.01% | 4.31% | 5.99% | 6.88% | 2.49% | 11.1% | -1.04% | -1.25% | -1.54% | -2.26% | 2.2% | 1.39% | 2.03% | 2.52% | 1.5% | 2.24%
10 | Fc1ccc(-c2ncn(C3CCNCC3)c2-c2ccnc(Oc3ccc4c(c3)OCO4)n2)cc1 | 2.04% | 1.04% | 0.93% | 2.21% | 0.23% | 3.88% | 0.51% | 2.27% | 9.41% | 2.9% | -2.57% | 9.23% | 0.96% | 2.94% | -2.64% | -3.44% | 3.63% | 4.53% | 2.58% | 5.14%
11 | Cc1nnc(-c2ccc(C)c(-c3ccc(C(=O)NCc4ccc(Cl)cc4)cc3)c2)o1 | -1.66% | -2.4% | 0.03% | -2.39% | 0.07% | -0.93% | 5.17% | 5.38% | 4.29% | 9.45% | 0.16% | 1.24% | 0.69% | -0.22% | 1.45% | 1.55% | 3.07% | 3.61% | 1.21% | 2.04%
12 | Cc1ccc(C(=O)NC2CCC2)cc1-c1ccc(C(=O)NCC2CC2)cc1 | 0.45% | -0.14% | 1.03% | 1.6% | 2.92% | 2.79% | 1.01% | 1.27% | 2.9% | 3.16% | 0.19% | 0.56% | 0.73% | 0.97% | 2.7% | 2.99% | 1.75% | 3.11% | 1.12% | 0.01%
13 | NCc1ccc(-n2c(-c3nonc3N)nc3cnccc32)cc1 | 3.84% | 15.8% | 3.5% | 15.1% | 1.72% | 20.5% | 5.51% | 7.31% | 9.11% | 15.5% | 43.4% | 90.6% | 59.8% | 83.5% | 54.7% | 78.7% | 20.1% | 63.3% | 21.3% | 69.9%
14 | COc1cc2ncn(-c3cc(OCCc4ccccc4)c(C(N)=O)s3)c2cc1OC | 0.55% | 0.01% | 1.52% | 0.89% | 1.12% | -0.88% | -2.45% | -0.33% | 2.29% | 2.5% | 1.17% | 2.94% | 1.02% | 1.01% | 1.83% | 0.4% | 0.49% | 0.9% | 1.13% | 0.05%
